AC50 and outcome data for 20 compounds are collected here from PubChem BioAssay (EPA / NIEHS).

“And” between values parts separate entries of the source, which are not always exact repeats. Equal values may be shown once. Records with an inconclusive call do not appear. A structure can be active in one record and inactive in another. The source made the active and inactive calls. The calls were made as follows: active = hit-call score of the fitted dose curve at least 0.9, where 1 is the maximum; inconclusive = response in the unintended direction; inactive = score below 0.9.

Experiment [1] deals with Estrogen receptor beta (Homo sapiens) (UniProt Q92731). Kind of experiment: OT_ER_ERbERb_0480: Odyssey Thera (OT) 8-hour HEK293T Protein-Complementation Assay for Estrogen Receptor-beta/-beta Homodimer (AID 2283357).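 Also: active means signal gain over DMSO baseline.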 A digest of the protocol:
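Fluorescence gain from complemented reporter fragments on ER-beta LBD homodimer in HEK293T was quantified against DMSO controls after 8 h treatment, fixation in 4% formaldehyde and Draq5 staining.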

Experiment [2] deals with PGR (gene 5241) (UniProt P06401). Kind of experiment: NVS_NR_hPR: NovaScreen (NVS) Nuclear Receptor Binding Assay for human Progestron Receptor (PR) (AID 2283360).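 Also: active means loss of bound radioligand signal versus DMSO baseline.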 A digest of the protocol:
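T47D lysate; tritiated or iodinated radioligand; scintillation count at 18 h. DMSO = negative control/baseline. Primary: 25 uM, duplicate. Secondary: concentration series for actives.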

In experiment [3] the target is Nuclear receptor subfamily 1 group I member 2 (Homo sapiens) (UniProt O75469). Kind of experiment: NVS_NR_hPXR: NovaScreen (NVS) Nuclear Receptor Binding Assay for human Pregnane X Receptor (PXR) (AID 2283365).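 Also: a drop in FRET signal versus DMSO baseline means the compound binds.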 The method in brief:
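Read-out: TR-FRET, human PXR, 2 h post-dosing, cell-free. Loss of signal vs DMSO taken as binding activity; 25 uM primary, concentration series secondary.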

Experiment [4] deals with Estrogen receptor (Homo sapiens) (UniProt P03372). Kind of experiment: OT_ER_ERaERa_0480: Odyssey Thera (OT) 8-hour HEK293T Protein-Complementation Assay for Estrogen Receptor-alpha/-alpha Homodimer (AID 2283351).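 Also: rise in fluorescence from reassembled reporter fragments on ERα LBD homodimer in nucleus or whole cell.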 A digest of the protocol:
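Measures ERα LBD (aa 310-547) homodimer complementation in stably transfected HEK293T at 8 h post-dose, with fluorescence intensity quantified on a laser scanning cytometer relative to DMSO controls.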

Experiment [5] has as its target T1, Estrogen receptor (Homo sapiens) + Estrogen receptor beta (Homo sapiens) (UniProt P03372+Q92731). Kind of experiment: OT_ER_ERaERb_0480: Odyssey Thera (OT) 8-hour HEK293T Protein-Complementation Assay for Estrogen Receptor-alpha/-beta Heterodimer (AID 2283352). A digest of the protocol:
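Human HEK293T cells were treated for 8 hours and receptor heterodimerisation was detected through reconstitution of a fluorescent reporter split between ER-alpha and ER-beta ligand-binding domains. Activity was analysed as gain of signal against DMSO.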

The target in experiment [6] is T1, Estrogen receptor (Homo sapiens) + Estrogen receptor beta (Homo sapiens). Kind of experiment: OT_ER_ERaERb_1440: Odyssey Thera (OT) 24-hour HEK293T Protein-Complementation Assay for Estrogen Receptor-alpha/-beta Homodimer (AID 2283356).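 Also: heteromer of ER alpha and ER beta binding domains; hits raise reporter fluorescence and both agonists and antagonists give an increase.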 A digest of the protocol: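 24 h exposure; HEK293T PCA cells with ERα/ERβ LBD fragments; signal rise in nuclear or whole-cell fluorescence over vehicle.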

Experiment [7] deals with human Thyroid Receptor Alpha (TRa), THRA (gene 7067) (UniProt P10827). Description: NVS_NR_hTRa_Antagonist: NovaScreen (NVS) Nuclear Receptor Binding Assay for human Thyroid Receptor Alpha Antagonism (TRa) (AID 2283362).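 Also: activity is loss of signal relative to DMSO baseline.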 A digest of the protocol:
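In this biochemical format, receptor protein is dosed with chemical and read after 1 hour via AlphaLISA. Decreases from the DMSO baseline indicate antagonist activity; screening used 25 uM in duplicate before concentration-response confirmation.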

The target in experiment [8] is Glucocorticoid receptor (Homo sapiens) (UniProt P04150). Kind of experiment: NVS_NR_hGR: NovaScreen (NVS) Nuclear Receptor Binding Assay for human Glucocorticoid Receptor (GR) (AID 2283363).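 As to AC50: activity is loss of specific radioligand binding signal relative to DMSO.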 A digest of the protocol: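 Single-readout cell-free binding: radioligand plus extracted receptor, 16-hour dosing, filter radiodetection; 25 uM duplicate primary, concentration series secondary.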
Chain of Glucocorticoid receptor (Homo sapiens) (P04150 whole entry, looked up): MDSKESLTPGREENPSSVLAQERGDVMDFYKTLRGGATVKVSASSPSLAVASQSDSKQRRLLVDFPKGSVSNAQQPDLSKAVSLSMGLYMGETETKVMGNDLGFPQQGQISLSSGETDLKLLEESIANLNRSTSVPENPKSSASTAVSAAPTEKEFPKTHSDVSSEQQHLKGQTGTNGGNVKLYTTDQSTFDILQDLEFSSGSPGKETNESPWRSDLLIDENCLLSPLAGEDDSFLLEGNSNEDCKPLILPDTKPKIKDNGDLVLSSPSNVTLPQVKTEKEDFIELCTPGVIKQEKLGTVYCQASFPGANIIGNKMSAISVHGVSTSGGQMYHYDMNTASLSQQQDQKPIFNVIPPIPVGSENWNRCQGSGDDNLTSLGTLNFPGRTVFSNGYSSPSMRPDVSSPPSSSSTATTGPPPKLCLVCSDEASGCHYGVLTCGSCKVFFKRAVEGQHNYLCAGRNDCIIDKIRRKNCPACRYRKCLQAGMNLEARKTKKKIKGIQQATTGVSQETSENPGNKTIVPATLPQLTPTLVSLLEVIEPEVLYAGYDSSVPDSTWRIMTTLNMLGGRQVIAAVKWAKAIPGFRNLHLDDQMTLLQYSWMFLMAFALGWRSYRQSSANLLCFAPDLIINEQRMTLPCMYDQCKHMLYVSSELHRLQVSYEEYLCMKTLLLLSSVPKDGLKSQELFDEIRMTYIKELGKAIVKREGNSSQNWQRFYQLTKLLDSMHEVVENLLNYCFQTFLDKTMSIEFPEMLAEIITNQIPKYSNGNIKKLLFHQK

The target in experiment [9] is guinea pig Sigma Receptor, Non-selective Binding, SIGMAR1 (gene 100135589) (UniProt Q60492). Description: NVS_OR_gSIGMA_NonSelective: NovaScreen (NVS) Nuclear Receptor Binding Assay for guinea pig Sigma Receptor, Non-selective Binding (AID 2283367). A digest of the protocol:
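Test chemicals were screened in duplicate at 25 uM, then in concentration series if active, against radioligand binding to guinea pig brain membranes; filtration and scintillation counting at 1 h measured remaining bound ligand.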

In experiment [10] the target is Androgen Receptor/SRC-1 Co-activator, AR (gene 367) (UniProt P10275). Kind of experiment: OT_AR_ARSRC1_0960: Odyssey Thera (OT) 16-hour HEK293T Protein-Complementation Assay for Androgen Receptor/SRC-1 Co-activator (AID 2283353).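 Also: actives raise the signal above DMSO so potency reflects increased AR and SRC-1 complex.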 A digest of the protocol:
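Sixteen-hour cell assay: Venus halves fused to AR and SRC-1 in HEK293T report binding. Images at 488/635 nm give an N/C ratio in the 488 nm channel over ≥400 cells, analysed as signal increase over DMSO.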

For experiment [11] the target is unchanged. Description: OT_AR_ARSRC1_0480: Odyssey Thera (OT) 8-hour HEK293T Protein-Complementation Assay for Androgen Receptor/SRC-1 Co-activator (AID 2283354).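 Also: hits raise the complementation signal above DMSO so AC50 marks enhancers.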 The method in brief:
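After 8 h dosing, stably expressing HEK293T cells with split-Venus AR/SRC-1 fusions were imaged (488, 635nm). The 488nm N/C ratio per image gave the endpoint, analysed in the positive direction against DMSO.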

Experiment [12] concerns the target Retinoic acid receptor alpha (Homo sapiens) (UniProt P10276). Description: NVS_NR_hRAR_Antagonist: NovaScreen (NVS) Nuclear Receptor Binding Assay for human Retinoic Acid Alpha Receptor Antagonism (RAR) (AID 2283358). A digest of the protocol:
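Chemicals were first tested in duplicate at 25 uM, then actives in concentration series, in a cell-free TR-FRET antagonist binding format. Measurements were taken 2 hours after dosing and loss of signal was evaluated against DMSO controls.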

Experiment [13] deals with human Peroxisome Proliferator-activated Receptor alpha (PPARa), PPARA (gene 5465) (UniProt Q07869). Kind of experiment: NVS_NR_hPPARa: NovaScreen (NVS) Nuclear Receptor Binding Assay for human Peroxisome Proliferator-activated Receptor alpha (PPARa) (AID 2283359).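 Also: activity means loss of TR-FRET signal versus DMSO baseline.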 A digest of the protocol: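 One-hour incubation, cell-free extracted protein, TR-FRET binding readout; signal loss vs DMSO scored. Screen: 25 uM duplicates, confirmatory dose series for actives.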
Chain of human Peroxisome Proliferator-activated Receptor alpha (PPARa), PPARA (gene 5465) (Q07869 whole entry, looked up): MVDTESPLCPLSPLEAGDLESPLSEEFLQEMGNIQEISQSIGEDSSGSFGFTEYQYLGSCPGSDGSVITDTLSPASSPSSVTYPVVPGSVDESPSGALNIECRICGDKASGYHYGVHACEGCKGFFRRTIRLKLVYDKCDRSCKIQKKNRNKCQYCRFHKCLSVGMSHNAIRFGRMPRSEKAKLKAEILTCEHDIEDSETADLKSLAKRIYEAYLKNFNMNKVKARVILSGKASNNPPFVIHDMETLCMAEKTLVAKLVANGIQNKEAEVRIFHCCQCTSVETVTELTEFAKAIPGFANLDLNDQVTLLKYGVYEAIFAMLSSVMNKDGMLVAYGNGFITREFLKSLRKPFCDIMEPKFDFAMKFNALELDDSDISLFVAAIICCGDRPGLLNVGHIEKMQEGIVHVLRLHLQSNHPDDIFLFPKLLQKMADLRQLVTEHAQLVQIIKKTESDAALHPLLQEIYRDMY

Experiment [14] deals with Retinoic acid receptor alpha (Homo sapiens) (UniProt P10276). Description: NVS_NR_hRARa_Agonist: NovaScreen (NVS) Nuclear Receptor Binding Assay for human Retinoic Acid Alpha Receptor Agonism (RAR) (AID 2283361). A digest of the protocol: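 Compounds screened at 25 uM, duplicate, then in concentration series if active. Detection: TR-FRET gain of signal versus DMSO after 2 h with cell-free extracted RARα.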

Experiment [15] addresses rat Androgen Receptor (AR), Ar (gene 24208) (UniProt P15207). Description: NVS_NR_rAR: NovaScreen (NVS) Nuclear Receptor Binding Assay for rat Androgen Receptor (AR) (AID 2283366). The method in brief:
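Actives from a duplicate single-concentration (25 uM) primary run went on to concentration series. Displacement of radioligand was counted by filtration and scintillation, 18 h post-dose, using prostate extracts from testosterone-pretreated rats, with DMSO as baseline.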

In experiment [16] the target is human Adenosine Transporter (Adot), SLC29A1 (gene 2030) (UniProt Q99808). Description: NVS_TR_hAdoT: NovaScreen (NVS) Transporter Assay for human Adenosine Transporter (Adot) (AID 2283368). The method in brief:
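Binding displacement on U937 extracted protein, read 1 h post-dose by filtration and scintillation counting. Primary duplicate test at 25 uM, then singleton concentration series with 50 uM top; DMSO baseline.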

For experiment [17], the target named is rat Mineralocorticoid Receptor (MR), Nr3c2 (gene 25672) (UniProt P22199). Kind of experiment: NVS_NR_rMR: NovaScreen (NVS) Nuclear Receptor Binding Assay for rat Mineralocorticoid Receptor (MR) (AID 2283355). A digest of the protocol: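 Single-concentration duplicate screen (25 uM) of radioligand binding in adrenalectomized rat brain supernatant; scintillation detection 24 h after dosing. Positive and negative controls ran on each plate, and confirmed actives went to concentration-response.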

Chain of human Adenosine Transporter (Adot), SLC29A1 (gene 2030) (Q99808 whole entry, looked up): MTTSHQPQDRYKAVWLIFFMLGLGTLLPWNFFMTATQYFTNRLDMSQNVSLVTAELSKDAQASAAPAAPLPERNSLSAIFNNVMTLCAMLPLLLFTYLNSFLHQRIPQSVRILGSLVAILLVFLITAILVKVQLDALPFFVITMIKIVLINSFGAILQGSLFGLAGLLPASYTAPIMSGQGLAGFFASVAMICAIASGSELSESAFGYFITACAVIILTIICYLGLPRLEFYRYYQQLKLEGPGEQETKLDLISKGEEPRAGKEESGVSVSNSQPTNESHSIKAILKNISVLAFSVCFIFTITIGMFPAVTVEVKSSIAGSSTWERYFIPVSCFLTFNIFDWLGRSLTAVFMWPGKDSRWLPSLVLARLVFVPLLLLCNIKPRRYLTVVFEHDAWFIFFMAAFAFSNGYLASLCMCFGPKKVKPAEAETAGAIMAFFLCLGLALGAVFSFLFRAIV
Chain of Nuclear receptor subfamily 1 group I member 2 (Homo sapiens) (O75469 whole entry, looked up): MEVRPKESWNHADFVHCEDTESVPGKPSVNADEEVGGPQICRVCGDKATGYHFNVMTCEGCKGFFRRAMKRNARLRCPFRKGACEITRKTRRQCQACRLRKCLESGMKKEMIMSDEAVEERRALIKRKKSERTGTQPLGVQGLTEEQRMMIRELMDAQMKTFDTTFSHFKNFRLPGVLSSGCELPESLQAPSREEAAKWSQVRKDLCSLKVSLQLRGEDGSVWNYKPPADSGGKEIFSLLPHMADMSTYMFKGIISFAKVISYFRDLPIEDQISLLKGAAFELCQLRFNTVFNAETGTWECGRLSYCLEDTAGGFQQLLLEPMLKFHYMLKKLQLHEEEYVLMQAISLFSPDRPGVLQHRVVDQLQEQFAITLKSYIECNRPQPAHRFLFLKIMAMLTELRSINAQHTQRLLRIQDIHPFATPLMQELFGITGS
Chain of PGR (gene 5241) (P06401 whole entry, looked up): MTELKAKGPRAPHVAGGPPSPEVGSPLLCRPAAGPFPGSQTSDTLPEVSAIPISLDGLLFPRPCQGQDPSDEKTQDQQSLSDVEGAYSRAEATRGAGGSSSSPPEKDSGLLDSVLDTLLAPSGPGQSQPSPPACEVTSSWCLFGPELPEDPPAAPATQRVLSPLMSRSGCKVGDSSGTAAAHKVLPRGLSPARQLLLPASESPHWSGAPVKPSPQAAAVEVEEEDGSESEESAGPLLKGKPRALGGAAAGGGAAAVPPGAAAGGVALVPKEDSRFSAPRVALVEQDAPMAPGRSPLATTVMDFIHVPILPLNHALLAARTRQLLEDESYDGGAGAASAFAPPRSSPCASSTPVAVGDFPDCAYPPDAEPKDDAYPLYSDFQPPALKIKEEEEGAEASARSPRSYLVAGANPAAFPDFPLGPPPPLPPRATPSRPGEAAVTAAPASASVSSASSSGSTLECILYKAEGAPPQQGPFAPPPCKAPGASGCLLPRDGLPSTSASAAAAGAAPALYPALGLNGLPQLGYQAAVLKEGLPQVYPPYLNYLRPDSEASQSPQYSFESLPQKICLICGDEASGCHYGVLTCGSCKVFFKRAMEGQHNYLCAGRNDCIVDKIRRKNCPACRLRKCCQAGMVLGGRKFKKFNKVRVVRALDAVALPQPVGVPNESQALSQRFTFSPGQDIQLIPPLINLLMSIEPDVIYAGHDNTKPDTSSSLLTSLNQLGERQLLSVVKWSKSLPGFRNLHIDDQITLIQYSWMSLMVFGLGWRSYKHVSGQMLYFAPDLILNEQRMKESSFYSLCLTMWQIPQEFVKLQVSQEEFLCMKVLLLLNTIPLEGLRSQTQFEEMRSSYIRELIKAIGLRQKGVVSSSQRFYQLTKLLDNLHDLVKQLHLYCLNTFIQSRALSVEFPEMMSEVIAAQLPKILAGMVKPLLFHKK
Chain of Androgen Receptor/SRC-1 Co-activator, AR (gene 367) (P10275 whole entry, looked up, the tested form may be a part): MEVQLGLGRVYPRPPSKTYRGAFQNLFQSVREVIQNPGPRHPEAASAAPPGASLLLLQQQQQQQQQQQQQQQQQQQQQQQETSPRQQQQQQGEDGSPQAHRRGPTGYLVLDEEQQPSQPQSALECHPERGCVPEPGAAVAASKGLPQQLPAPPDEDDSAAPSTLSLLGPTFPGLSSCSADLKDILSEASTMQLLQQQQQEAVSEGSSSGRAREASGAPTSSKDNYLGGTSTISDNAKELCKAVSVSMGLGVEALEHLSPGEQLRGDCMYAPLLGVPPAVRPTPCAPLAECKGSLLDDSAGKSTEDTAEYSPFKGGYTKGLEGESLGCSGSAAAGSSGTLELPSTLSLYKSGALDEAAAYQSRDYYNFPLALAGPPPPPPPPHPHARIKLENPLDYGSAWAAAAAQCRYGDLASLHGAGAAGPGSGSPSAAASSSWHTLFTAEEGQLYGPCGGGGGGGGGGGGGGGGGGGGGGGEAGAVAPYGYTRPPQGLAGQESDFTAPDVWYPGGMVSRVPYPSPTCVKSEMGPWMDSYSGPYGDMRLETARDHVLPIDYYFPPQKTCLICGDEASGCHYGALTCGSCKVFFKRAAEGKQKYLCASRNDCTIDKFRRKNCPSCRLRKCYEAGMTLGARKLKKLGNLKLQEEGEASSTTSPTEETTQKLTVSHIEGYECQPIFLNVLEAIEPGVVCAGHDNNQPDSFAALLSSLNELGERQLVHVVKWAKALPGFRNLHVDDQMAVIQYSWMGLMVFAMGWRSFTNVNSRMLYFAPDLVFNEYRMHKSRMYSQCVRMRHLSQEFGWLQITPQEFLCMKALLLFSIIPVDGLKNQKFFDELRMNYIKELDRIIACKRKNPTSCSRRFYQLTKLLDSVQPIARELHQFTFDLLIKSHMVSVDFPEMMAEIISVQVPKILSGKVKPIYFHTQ
Chain of rat Androgen Receptor (AR), Ar (gene 24208) (P15207 whole entry, looked up): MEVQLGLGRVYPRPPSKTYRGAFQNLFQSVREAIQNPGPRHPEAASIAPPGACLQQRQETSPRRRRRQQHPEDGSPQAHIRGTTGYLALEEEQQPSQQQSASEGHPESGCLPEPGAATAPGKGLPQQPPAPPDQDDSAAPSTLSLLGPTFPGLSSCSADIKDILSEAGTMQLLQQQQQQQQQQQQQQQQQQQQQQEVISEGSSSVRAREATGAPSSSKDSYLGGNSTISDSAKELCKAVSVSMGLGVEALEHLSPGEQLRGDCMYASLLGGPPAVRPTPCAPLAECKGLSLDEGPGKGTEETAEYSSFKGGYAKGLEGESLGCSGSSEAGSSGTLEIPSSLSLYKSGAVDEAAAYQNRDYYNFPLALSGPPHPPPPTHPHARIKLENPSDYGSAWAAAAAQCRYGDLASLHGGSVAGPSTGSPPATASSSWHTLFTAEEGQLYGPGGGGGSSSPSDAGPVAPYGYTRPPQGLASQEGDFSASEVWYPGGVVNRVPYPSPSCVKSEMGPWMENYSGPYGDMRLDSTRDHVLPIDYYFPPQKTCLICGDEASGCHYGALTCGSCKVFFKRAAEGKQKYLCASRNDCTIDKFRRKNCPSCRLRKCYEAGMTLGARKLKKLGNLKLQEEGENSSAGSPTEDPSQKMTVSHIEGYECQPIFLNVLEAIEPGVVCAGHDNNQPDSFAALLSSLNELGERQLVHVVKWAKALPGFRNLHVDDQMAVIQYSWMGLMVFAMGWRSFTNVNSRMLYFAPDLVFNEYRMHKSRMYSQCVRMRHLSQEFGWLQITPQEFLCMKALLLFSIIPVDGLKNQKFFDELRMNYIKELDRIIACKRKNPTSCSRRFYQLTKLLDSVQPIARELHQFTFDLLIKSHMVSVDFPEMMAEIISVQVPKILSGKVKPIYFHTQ

With `ClC1C(Cl)C(Cl)C(Cl)C(Cl)C1Cl` (stereo not drawn), the AC50 (commonly the midpoint of the concentration-response curve, whichever way the signal moves) in [1] is 50 µM (active). The compound was classed as inactive in experiment [1], in [2] and in [3].
For `COc1nn(CSP(=S)(OC)OC)c(=O)s1`, the result in [4], in experiment [5], in experiment [6], in experiment [1], in [2] and in experiment [7] was inactive. Moreover, in experiment [8], the call was inactive. Further, the AC50 in experiment [9] was 10.7 µM (active).
With `C#CCN1C(=O)COc2cc(F)c(N3C(=O)C4=C(CCCC4)C3=O)cc21`, the call in [4], in experiment [10], in [11] and in [6] was inactive.
Turning to `CC(C)(C)C(O)/C(=C\c1ccc(Cl)cc1Cl)n1cncn1` (stereo not drawn), the outcome in experiment [4], in experiment [6] and in [1] was inactive. Also, the AC50 is 667 nM (active) in [2], 0.281 µM (active) in experiment [3] and 1.25 µM (active) in experiment [9].
`Clc1ccccc1-c1nnc(-c2ccccc2Cl)nn1`: the compound was classed as inactive in experiment [4], in experiment [5], in [6] and in [1].
As to `Oc1ccc(Cl)cc1Cc1ccccc1`, the AC50 in [10] was 50.5 µM (active); in experiment [11] it was 63.2 µM (active); in experiment [1], 12 µM (active); in experiment [2], 16.5 µM (active) [middle of 6 runs]; in [15], 12.3 µM (active) [middle of 6 runs]; in experiment [16], 39.8 µM (active) and 25.2 µM (active) and 36.3 µM (active). Further, the compound was called inactive in [12], in experiment [13], in experiment [14] and in experiment [16].
Take `O=C(O)CCCOc1ccc(Cl)cc1Cl`: the call in experiment [10], in [11], in [1], in experiment [2] and in experiment [15] was inactive.
Regarding `CC[C@H](C)[C@H]1O[C@]2(C=C[C@@H]1C)C[C@@H]1C[C@@H](C/C=C(\C)[C@@H](O[C@H]3C[C@H](OC)[C@@H](O[C@H]4C[C@H](OC)[C@@H](O)[C@H](C)O4)[C@H](C)O3)[C@@H](C)/C=C/C=C3\CO[C@@H]4[C@H](O)C(C)=C[C@@H](C(=O)O1)[C@]34O)O2` (tested in a mixture with another compound), the call in experiment [4], in experiment [2] and in experiment [9] was inactive. Further, the results for the AC50 in [12], in experiment [7] and in experiment [8] were 12.2 µM (active), 12 µM (active) and 8.5 µM (active), respectively.
As for `CCC(C)(NC(=O)c1cc(Cl)c(C)c(Cl)c1)C(=O)CCl` (stereo not drawn), the compound was called inactive in experiment [4], in [5], in [6] and in experiment [1].
For `CCC(C)Nc1c([N+](=O)[O-])cc(C(C)(C)C)cc1[N+](=O)[O-]` (stereo not drawn), the compound was called inactive in experiment [4] and in experiment [1]. Besides, the AC50 in experiment [5] was 34.7 µM (active); in experiment [6], 69.9 µM (active).
In the case of `O=S(=O)(O)C(F)(F)C(F)(F)C(F)(F)C(F)(F)C(F)(F)C(F)(F)C(F)(F)C(F)(F)F`, the AC50 in experiment [13] was 11.2 µM (active); in [2], 20.2 µM (active) [middle of 4 runs]; in experiment [7], 12 µM (active); in [3], 39.6 µM (active). Also, in experiment [13], the compound was classed as inactive.
As to `O=C(O)COc1ccc(Cl)cc1Cl`, the result in [8] and in [9] was inactive.
In the case of `COc1cc(OC)nc(NC(=O)NS(=O)(=O)c2cc(NC=O)ccc2C(=O)N(C)C)n1`, in [7], the result was inactive.
Consider `CNC(=O)CSP(=S)(OC)OC`, for which the compound was called inactive in experiment [4], in experiment [17], in experiment [6], in experiment [1] and in experiment [7]. Moreover, in experiment [2], the AC50 was 6300 nM (active).
On to `N#CN`, for which the compound was classed as inactive in experiment [4], in [5], in experiment [6] and in experiment [1].
`CC(C)(C)C(O)C(Oc1ccc(Cl)cc1)n1cncn1` (stereo not drawn): the AC50 in [1] was 67.3 µM (active); in [3] it was 25 µM (active). Also, the result in [12], in experiment [13], in experiment [2] and in experiment [7] was inactive.
With `CNC(=O)Oc1cccc(N=CN(C)C)c1`, the call in experiment [4], in [5], in experiment [6] and in experiment [1] was inactive.
As for `CC(C)OC(=O)Nc1cccc(Cl)c1`, the outcome in [4], in experiment [5] and in experiment [6] was inactive.
For the compound `O=C(O)C(F)(F)C(F)(F)C(F)(F)C(F)(F)C(F)(F)C(F)(F)C(F)(F)F`, the compound was called inactive in [1], in experiment [13] and in [2].
On to `CNC(=O)/C=C(\C)OP(=O)(OC)OC`, for which the result in experiment [4], in [5], in [6] and in [1] was inactive.
